From article PMC10726135, “HNF4α isoforms regulate the circadian balance between carbohydrate and lipid metabolism in the liver” come the findings set out here.

The full ranking holds about 18,000 sequences; the median of “log2 normalized intensity” is about 0.36, and the highest 2% start at about 7.3. The list comes from a sample in which the highest values are over-represented; it also holds similar and randomly drawn sequences.

For this assay, the target named is T1, HNF4alpha8 (COS-7 nuclear extract) (Homo sapiens, UniProt P41235-5 1-452).
T1 sequence: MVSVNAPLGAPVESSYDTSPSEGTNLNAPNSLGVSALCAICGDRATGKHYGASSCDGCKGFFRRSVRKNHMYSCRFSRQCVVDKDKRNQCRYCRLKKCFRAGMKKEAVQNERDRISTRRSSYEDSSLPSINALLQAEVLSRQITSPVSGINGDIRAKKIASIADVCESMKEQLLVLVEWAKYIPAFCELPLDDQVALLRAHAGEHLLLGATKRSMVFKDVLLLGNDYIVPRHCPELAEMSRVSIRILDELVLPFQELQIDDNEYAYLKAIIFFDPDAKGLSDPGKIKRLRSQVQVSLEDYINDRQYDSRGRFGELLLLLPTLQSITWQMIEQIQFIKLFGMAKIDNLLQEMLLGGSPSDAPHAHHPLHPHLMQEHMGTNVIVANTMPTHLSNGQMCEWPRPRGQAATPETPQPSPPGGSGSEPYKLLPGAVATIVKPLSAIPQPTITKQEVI
The assay is described as follows: protein-binding microarray; COS-7 nuclear extract on double-stranded Agilent 4x180k PBM; binding buffer, salt, pH and temperature not given in the material; high values mean tight binding. The following applies: chain copies: 2; label: 3' end of strand 1 on the slide; dsDNA, one strand shown. The procedure, abridged:
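Nuclear extracts of COS-7 cells transiently transfected with a human HNF4α isoform were applied to a custom Agilent SurePrint G3 4x180k array bearing ~44,000 double-stranded ~60-nt test sequences, each in quadruplicate. The bound protein was imaged on an Agilent G2565CA scanner at 2-µm resolution. Binding signal is the normalized, background-corrected gProcessedSignal from Agilent software.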
As to “GACTTTGAACTTCATGTGTGGTGCAGATTCGCCTAGGGAGATTAGAGTATCGGTCGA”, the binding signal was 2.1 log2 normalized intensity.

Consider “CTCTAACCACTTTGAAATAGTGACCTCTGCGCCTAGGGAGATTAGAGTATCGGTCGA”, for which the binding signal came to 5.01 log2 normalized intensity.

For “AACCTCCTTTGAGATAGCTATGATTATCCTGCCTAGGGAGATTAGAGTATCGGTCGA”, the binding signal was -0.867 log2 normalized intensity.

Regarding “TTCTGATCTTTGACCTCTCCAGGGTCCTTGGCCTAGGGAGATTAGAGTATCGGTCGA”, the binding signal amounted to 5.35 log2 normalized intensity.

On to “AGCCCCAACCCACTGTTGCCCCTTCCAAAGGCCTAGGGAGATTAGAGTATCGGTCGA”, for which the binding signal was 4.73 log2 normalized intensity.

“TGTCACACTGGCCTTTGCCCTCGCTGGCGGGCCTAGGGAGATTAGAGTATCGGTCGA”: the binding signal came out at 5.25 log2 normalized intensity.

Consider “GGAATGAGCAGGAACCTTGTGGTGGTGAAAGCCTAGGGAGATTAGAGTATCGGTCGA”, for which the binding signal was 0.216 log2 normalized intensity.

As to “ATAGTTCAGCCATCAGGTAACATATTGTCCGCCTAGGGAGATTAGAGTATCGGTCGA”, the binding signal was 1.18 log2 normalized intensity.

As to “TGTGGGTTCAAATCCATTCAGCAGCGTGTAGCCTAGGGAGATTAGAGTATCGGTCGA”, the binding signal was -0.128 log2 normalized intensity.

For “GTTGGACTTTGGACCTTTGTGTGTGTGTGTGCCTAGGGAGATTAGAGTATCGGTCGA”, the binding signal came out at 8.31 log2 normalized intensity.

Turning to “TGCCCTCACAGGTTCCAGCATGGACTTCACGCCTAGGGAGATTAGAGTATCGGTCGA”, the binding signal stood at 3.32 log2 normalized intensity.

Turning to “CTGTGCAAGCCCCTGACCAAGGGTCATGCTGCCTAGGGAGATTAGAGTATCGGTCGA”, the binding signal stood at 3.96 log2 normalized intensity.

On to “CTTCACCTCCCCTAGACTTACTATTATGCCGCCTAGGGAGATTAGAGTATCGGTCGA”, for which the binding signal is 1.86 log2 normalized intensity.

Turning to “TCAGCCTTAACTCAAAAGGCCAAAGTCCAAGCCTAGGGAGATTAGAGTATCGGTCGA”, the binding signal was 9.11 log2 normalized intensity.

Turning to “CTCATGTGGTCCTAAAATTGACCTTTGATCGCCTAGGGAGATTAGAGTATCGGTCGA”, the binding signal is 11 log2 normalized intensity.

Regarding “AGGGAATTTCTAGGTTTGATCTTTGCCCTAGCCTAGGGAGATTAGAGTATCGGTCGA”, the binding signal was determined as 7.66 log2 normalized intensity.

Take “CTCACCAGTGGGCCCAGAGCACAACCTTTGGCCTAGGGAGATTAGAGTATCGGTCGA”: the binding signal stood at 1.42 log2 normalized intensity.

Take “AAGATTTATCAGGTCTTTCTTTCAGAACAGGCCTAGGGAGATTAGAGTATCGGTCGA”: the binding signal was 0.553 log2 normalized intensity.

Regarding “CAGAGAGAAGCCACTGCGACCTTTGCCCTCGCCTAGGGAGATTAGAGTATCGGTCGA”, the binding signal came to 10 log2 normalized intensity.

With “TACTGAAAATGACCTTTGTTCCCTGCACTTGCCTAGGGAGATTAGAGTATCGGTCGA”, the binding signal worked out at 7.89 log2 normalized intensity.

Turning to “CCCTCCCTAAATCCAGAGGTATTTGGCCCAGCCTAGGGAGATTAGAGTATCGGTCGA”, the binding signal is 1.83 log2 normalized intensity.

For “AGGCAAAGGTGTCAGGACCTTTCTTTATGGGCCTAGGGAGATTAGAGTATCGGTCGA”, the binding signal was 0.451 log2 normalized intensity.

In the case of “CTAGCCCCGCCCAGATGTCTGGCTAAGACCGCCTAGGGAGATTAGAGTATCGGTCGA”, the binding signal was 3.43 log2 normalized intensity.

Turning to “CAAATAACATTCCTAACATTCTTCCTCACAGCCTAGGGAGATTAGAGTATCGGTCGA”, the binding signal came to -0.982 log2 normalized intensity.

Regarding “GCTAGGTGGCGGGCTGGCTCAGGACAGGTGGCCTAGGGAGATTAGAGTATCGGTCGA”, the binding signal worked out at -0.886 log2 normalized intensity.

As to “TTTATTAGGGGTCAGCAAAGAACTCCCCAGGCCTAGGGAGATTAGAGTATCGGTCGA”, the binding signal stood at 2.41 log2 normalized intensity.

In the case of “CACTGGCTCTGGGGTCAAAGTCCCCTGAGCGCCTAGGGAGATTAGAGTATCGGTCGA”, the binding signal is 7.66 log2 normalized intensity.

In the case of “ATCCCGTGGACTTTGCCTGCCCATCCCGTGGCCTAGGGAGATTAGAGTATCGGTCGA”, the binding signal came to 4.23 log2 normalized intensity.

“ATACCCATTCACATGACCTTTGTCCGTTCCGCCTAGGGAGATTAGAGTATCGGTCGA”: the binding signal was 7.49 log2 normalized intensity.

Turning to “CCTCAATGCTATCTCCCAGTTCTTTTGACCGCCTAGGGAGATTAGAGTATCGGTCGA”, the binding signal was found to be 2.7 log2 normalized intensity.

Take “CAAATAAACCTTTGACCAATTGACCCTATCGCCTAGGGAGATTAGAGTATCGGTCGA”: the binding signal is 4.69 log2 normalized intensity.

For the sequence “CACATTCCTAGACCTTTGACCTTTATACCTGCCTAGGGAGATTAGAGTATCGGTCGA”, the binding signal was 8.55 log2 normalized intensity.

As for “GACAAAGGTCATTCATGTGCAGGTTGGAATGCCTAGGGAGATTAGAGTATCGGTCGA”, the binding signal is 3.11 log2 normalized intensity.

“TCAATGGCCCCAGTGCACGTGCATGAGGCCGCCTAGGGAGATTAGAGTATCGGTCGA”: the binding signal turned out to be -0.475 log2 normalized intensity.

Consider “AGAAGTTGGACTTTGTACATTCCAAATACGGCCTAGGGAGATTAGAGTATCGGTCGA”, for which the binding signal was found to be 7.64 log2 normalized intensity.

On to “TGGGCCAAAGGTCATACCTGTCTAGGTGGAGCCTAGGGAGATTAGAGTATCGGTCGA”, for which the binding signal turned out to be 4.74 log2 normalized intensity.

“CAATAAGGACTTTGGACCGTCTTGTGGATCGCCTAGGGAGATTAGAGTATCGGTCGA”: the binding signal was 6.72 log2 normalized intensity.

Turning to “AAAAAGTCCCTGGTCCCATAGGAAAGTGAGGCCTAGGGAGATTAGAGTATCGGTCGA”, the binding signal turned out to be -0.813 log2 normalized intensity.

In the case of “GTGCTATCTCAGCTCACTGTAACCTTTGCCGCCTAGGGAGATTAGAGTATCGGTCGA”, the binding signal came out at 4.68 log2 normalized intensity.

In the case of “AAAGATTGCAGCAAGGAATTCAACCCTTGTGCCTAGGGAGATTAGAGTATCGGTCGA”, the binding signal amounted to 2.23 log2 normalized intensity.

For “CATGAAGCTTCCCCTTTAACCAATATTAGCGCCTAGGGAGATTAGAGTATCGGTCGA”, the binding signal is 0.107 log2 normalized intensity.

For “GGGTCAGTTTATCTAAGATTCCCCCTACCCGCCTAGGGAGATTAGAGTATCGGTCGA”, the binding signal was 4 log2 normalized intensity.

Regarding “TGCAGTGTCCATGGTGACCATGTGATGTGAGCCTAGGGAGATTAGAGTATCGGTCGA”, the binding signal worked out at 1.26 log2 normalized intensity.

On to “CTGGCAGCACCTGAAGAATTTGGACTTTGCGCCTAGGGAGATTAGAGTATCGGTCGA”, for which the binding signal came out at 8.33 log2 normalized intensity.

As to “CTTTATCCTACAAGGGAGATAAACTTTATCGCCTAGGGAGATTAGAGTATCGGTCGA”, the binding signal is 0.672 log2 normalized intensity.

As to “AGTTATATCTTACCTCCTTCTCCCCCATGCGCCTAGGGAGATTAGAGTATCGGTCGA”, the binding signal came out at 4.73 log2 normalized intensity.

For “TTTTTGAGATGGAATCTTGCCCTGTCGCCCGCCTAGGGAGATTAGAGTATCGGTCGA”, the binding signal is 3.19 log2 normalized intensity.

For “CTCCACTTGGGTATCAGATAGTCCAATGTCGCCTAGGGAGATTAGAGTATCGGTCGA”, the binding signal was found to be 2.52 log2 normalized intensity.

With “GGACAAAGTTCCCCGGGCAGCTGTGTTTGCGCCTAGGGAGATTAGAGTATCGGTCGA”, the binding signal came out at 0.702 log2 normalized intensity.

For “ATGGGATGACCTTTGAGCAATAGGAAATGGGCCTAGGGAGATTAGAGTATCGGTCGA”, the binding signal was 4.79 log2 normalized intensity.

On to “TAATTCTTCTTTGAAAGTTTGGTGGACTTTGCCTAGGGAGATTAGAGTATCGGTCGA”, for which the binding signal turned out to be 6.91 log2 normalized intensity.

“TGTGAAGAGTGTGGACTTTCACCTCCACCAGCCTAGGGAGATTAGAGTATCGGTCGA”: the binding signal is 6.7 log2 normalized intensity.

As for “GGATTATGGAGATGGAGATGGCCTGGAGGTGCCTAGGGAGATTAGAGTATCGGTCGA”, the binding signal was 0.909 log2 normalized intensity.

Turning to “AGTATATTGGCTTGGCTGTGTCCCTTGACCGCCTAGGGAGATTAGAGTATCGGTCGA”, the binding signal is 3.67 log2 normalized intensity.
